# According to a collection of fitness landscapes (doi:10.1126/science.1257360):
# Over roughly 140,000 sequences, “enrichment ratio after two sorts for PhoP signalling” has its median near 0; the highest 2% begin near 11. This excerpt belongs to a sample that is enriched for the highest values.
# B1: PhoQ; a variant is named by its letters at X, in order, P23837 (parent)
# chain: MKKLLRLFFPLSLRVRFLLATAAVVLVLSLAYGMVALIGYSVSFDKTTFRLLRGESNLFYTLAKWENNKLHVELPENIDKQSPTMTLIYDENGQLLWAQRDVPWLMKMIQPDWLKSNGFHEIEADVNDTSLLLSGDHSIQQQLQEVREDDDDAEMTHSVAVNVYPATSRMPKLTIVVVDTIPVELKSSYMVWSWFIYVLSANLLLVIPLLWVAAWWSLRPIEALAKEVRELEEHNRELLNPATTRELTSLVRNLNRLLKSERERYDKYRTTLTDLTHSLKTPLXXLQXXLRSLRSEKMSVSDAEPVMLEQISRISQQIGYYLHRASMRGGTLLSRELHPVAPLLDNLTSALNKVYQRKGVNISLDISPEISFVGEQNDFVEVMGNVLDNACKYCLEFVEISARQTDEHLYIVVEDDGPGIPLSKREVIFDRGQRVDTLRPGQGVGLAVAREITEQYEGKIVAGESMLGGARMEVIFGRQHSAPKDE
# Variants of: B1
# Assay: enrichment ratio after two sorts for PhoP signalling (ratio (wild type AVST 3.29)); higher = more functional
# Settings: with PhoP (E. coli)
row,Variant,enrichment ratio
1,SDVD,≤ 0.25
2,FQFY,≤ 0.25
3,YCFT,≤ 0.25
4,QDDD,≤ 0.25
5,NLAY,≤ 0.25
6,GAMS,≤ 0.25
7,TPSS,≤ 0.25
8,GNLC,4.14
9,KCLC,≤ 0.25
10,MNLA,≤ 0.25
11,MCLC,1.65
12,TNLC,13.5
13,MNLC,11.7
14,RMKH,≤ 0.25
15,FPFY,≤ 0.25
16,FYFF,≤ 0.25
17,FHQK,≤ 0.25
18,ATIH,25.3
19,ANIH,≤ 0.25
20,AGIH,16.3
21,ADIH,≤ 0.25
22,TGIH,≤ 0.25
23,YTIH,≤ 0.25
24,HART,≤ 0.25

row,Variant,enrichment ratio
1,AQHF,≤ 0.25
2,AKSF,2.49
3,ADSF,≤ 0.25
4,AQSF,11.9
5,AISF,13.4
6,WISF,≤ 0.25
7,PMKN,≤ 0.25
8,SCIV,1.12
9,RQKI,19.2
10,TGCA,19.8
11,TGCE,24.6
12,RQQH,≤ 0.25
13,AGCK,16.1
14,RGCE,≤ 0.25
15,AGWM,≤ 0.25
16,AGGM,≤ 0.25
17,RQKH,≤ 0.25
18,GGCA,6.15
19,RGCA,≤ 0.25
20,GGCE,≤ 0.25
21,GKAG,≤ 0.25
22,TPNE,≤ 0.25
23,EIDL,≤ 0.25
24,VTQY,≤ 0.25

row,Variant,enrichment ratio
1,KAGG,≤ 0.25
2,SNFF,≤ 0.25
3,AGVA,1.62
4,TGCK,37.2
5,RGCK,≤ 0.25
6,TGCV,7.81
7,AGCV,23.6
8,TGVY,2.88
9,AGDH,≤ 0.25
10,AGDI,≤ 0.25
11,GGCK,≤ 0.25
12,AGVY,18.3
13,AGWI,≤ 0.25
14,AGCA,15
15,IEAT,≤ 0.25
16,WPAK,≤ 0.25
17,GFQM,≤ 0.25
18,YNLK,≤ 0.25
19,DYIY,≤ 0.25
20,KRVH,≤ 0.25
21,PCSH,≤ 0.25
22,ESFE,≤ 0.25
23,QFHQ,≤ 0.25
24,GIIK,≤ 0.25

row,Variant,enrichment ratio
1,IAHY,≤ 0.25
2,VMDH,≤ 0.25
3,AGCI,14
4,TGCM,16.3
5,AGQM,15.8
6,AGCE,6.71
7,AGWL,≤ 0.25
8,AGCL,15.2
9,AKQM,≤ 0.25
10,QGCM,1.34
11,AHQM,≤ 0.25
12,YWCL,≤ 0.25
13,RGCM,≤ 0.25
14,AGCS,10.8
15,YRSY,≤ 0.25
16,NQKY,≤ 0.25
17,VYPF,1.11
18,GMYR,≤ 0.25
19,RCYS,≤ 0.25
20,YPFH,≤ 0.25
21,ANCM,6.06
22,AGQP,≤ 0.25
23,AGCQ,23
24,AWCM,≤ 0.25

row,Variant,enrichment ratio
1,YWCQ,≤ 0.25
2,AGCM,13.6
3,GNWY,≤ 0.25
4,SFTF,≤ 0.25
5,HKIE,≤ 0.25
6,QMVR,≤ 0.25
7,SLVL,1.22
8,FSVL,11.7
9,KSVL,≤ 0.25
10,SSVL,13.8
11,FCVL,0.336
12,KRVL,≤ 0.25
13,VRVL,≤ 0.25
14,TRVL,11.6
15,SSVA,10.9
16,SHQM,0.951
17,ITPF,≤ 0.25
18,PVFC,≤ 0.25
19,QDST,≤ 0.25
20,QTQP,≤ 0.25
21,ISEK,≤ 0.25
22,KQRD,≤ 0.25
23,AYKP,≤ 0.25
24,SNCG,13.5

row,Variant,enrichment ratio
1,SQCG,24.3
2,IQCG,≤ 0.25
3,SPCG,1.67
4,LQCG,≤ 0.25
5,EQCG,≤ 0.25
6,ERSH,≤ 0.25
7,EHYT,≤ 0.25
8,STGY,8.87
9,MTGR,≤ 0.25
10,THGY,13.8
11,TDGY,11.5
12,ADGY,≤ 0.25
13,MFGY,≤ 0.25
14,MTGY,14.4
15,NHGY,≤ 0.25
16,MEGY,11.2
17,LTGY,≤ 0.25
18,TGGY,7.07
19,MMGY,≤ 0.25
20,GYHY,≤ 0.25
21,MGHH,≤ 0.25
22,LMID,≤ 0.25
23,GTGY,≤ 0.25
24,YTGY,≤ 0.25

row,Variant,enrichment ratio
1,TSGY,14.8
2,TTGY,20.5
3,KSGY,≤ 0.25
4,FSGY,≤ 0.25
5,EHTS,≤ 0.25
6,KLNV,≤ 0.25
7,PLEP,≤ 0.25
8,KFAF,≤ 0.25
9,KLER,0.976
10,LRTC,≤ 0.25
11,GPSH,≤ 0.25
12,REFT,≤ 0.25
13,WYPR,≤ 0.25
14,FIPD,≤ 0.25
15,AALL,14.9
16,AILL,4.86
17,IALL,8.58
18,LFLL,≤ 0.25
19,HFLL,≤ 0.25
20,AYLL,≤ 0.25
21,MKLL,11.4
22,HYLL,≤ 0.25
23,AKLL,14.3
24,HALL,12.4

row,Variant,enrichment ratio
1,MYLL,≤ 0.25
2,ERET,≤ 0.25
3,DVMR,≤ 0.25
4,IMCE,≤ 0.25
5,DQPA,≤ 0.25
6,YWCG,≤ 0.25
7,VLVV,≤ 0.25
8,DQYW,≤ 0.25
9,CFLG,≤ 0.25
10,KMML,≤ 0.25
11,AMLL,14.2
12,TKLL,16.2
13,NMLL,≤ 0.25
14,KKLL,≤ 0.25
15,KMLL,≤ 0.25
16,HKLL,1.86
17,VNCN,≤ 0.25
18,GPQD,≤ 0.25
19,AVPS,≤ 0.25
20,AVFQ,≤ 0.25
21,AVTC,6.81
22,AVSQ,14.8
23,AVMW,≤ 0.25
24,AVWI,≤ 0.25

row,Variant,enrichment ratio
1,AVSC,12.2
2,AVHP,≤ 0.25
3,AVSK,16.9
4,AVMI,15.6
5,AVMV,2.94
6,AVPC,≤ 0.25
7,MDVN,≤ 0.25
8,FYFS,≤ 0.25
9,KVID,≤ 0.25
10,GEKS,≤ 0.25
11,MTIG,≤ 0.25
12,NDGW,≤ 0.25
13,SKVW,≤ 0.25
14,AVAW,22.5
15,AVNL,≤ 0.25
16,NVAW,≤ 0.25
17,AVRW,≤ 0.25
18,AVTW,43.5
19,AVMN,18.8
20,AVPA,≤ 0.25
21,AKAW,≤ 0.25
22,AVFW,≤ 0.25
23,AVWN,≤ 0.25
24,AVTK,17.9

row,Variant,enrichment ratio
1,AVPI,2.35
2,LTGM,≤ 0.25
3,MQNP,≤ 0.25
4,KLMC,≤ 0.25
5,LHAE,≤ 0.25
6,DSVM,≤ 0.25
7,KHEF,≤ 0.25
8,FSFL,1.26
9,WYFI,≤ 0.25
10,EMFN,≤ 0.25
11,TEHM,58.9
12,QEHM,10.7
13,YYHM,≤ 0.25
14,KYHM,≤ 0.25
15,TGHM,4.7
16,SEHM,23.7
17,EAYE,≤ 0.25
18,GGYY,≤ 0.25
19,TLAM,3.04
20,AAAM,10.1
21,AKAM,13.1
22,ADAM,3.24
23,ALWM,≤ 0.25
24,ANAM,32.2

row,Variant,enrichment ratio
1,ALAM,12.2
2,ANIM,4.25
3,AIAM,6.08
4,IDWP,≤ 0.25
5,HREC,≤ 0.25
6,GNSH,1.23
7,IQIR,≤ 0.25
8,DTPS,≤ 0.25
9,GPWS,≤ 0.25
10,ESVV,≤ 0.25
11,CSLY,0.296
12,CSLS,21.9
13,CSLA,2.15
14,CSFT,≤ 0.25
15,CSLT,11.7
16,CSLP,≤ 0.25
17,NPIK,≤ 0.25
18,DVWP,≤ 0.25
19,DDAS,≤ 0.25
20,MKAH,≤ 0.25
21,MVTH,2.25
22,MCAH,2.04
23,QEAH,≤ 0.25
24,SFAH,≤ 0.25

row,Variant,enrichment ratio
1,MEAH,28.9
2,SEAH,31.6
3,MVAH,12.3
4,TEAH,40
5,NEAH,≤ 0.25
6,GVAH,0.601
7,HPAH,≤ 0.25
8,YETW,≤ 0.25
9,REHR,≤ 0.25
10,VKCV,≤ 0.25
11,MGTW,≤ 0.25
12,FNVE,≤ 0.25
13,NWYH,≤ 0.25
14,HLAW,≤ 0.25
15,VCYP,≤ 0.25
16,MRAI,≤ 0.25
17,TEFK,1.68
18,MFLG,0.27
19,HELG,12.3
20,TELG,27.4
21,MPLG,≤ 0.25
22,HPLG,≤ 0.25
23,MELG,22.3
24,HELA,≤ 0.25

row,Variant,enrichment ratio
1,HYLG,≤ 0.25
2,NELG,2.34
3,EFRW,≤ 0.25
4,YYAI,≤ 0.25
5,AISP,≤ 0.25
6,SFQS,≤ 0.25
7,NRHR,≤ 0.25
8,MSNW,≤ 0.25
9,PCTN,≤ 0.25
10,TDQW,≤ 0.25
11,LVST,≤ 0.25
12,RVEC,≤ 0.25
13,ADTF,≤ 0.25
14,AVHF,≤ 0.25
15,ASHF,≤ 0.25
16,ASTF,11.8
17,AVTF,11.4
18,CITF,≤ 0.25
19,ATTF,18.8
20,LTTF,≤ 0.25
21,YTTF,≤ 0.25
22,CSTF,15.8
23,AHTF,≤ 0.25
24,CTTF,≤ 0.25
